# From the supplement of paper PMC6555819
# Test system: PXR homodimer (NR concentration 270 nM)
# Experiment: PBM binding z-score (relative to random genomic background probes); higher = stronger binding; sequences stand for … in GC…GCGATTGACAGCGTAGAATGAAGG
# Outline: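 Custom Agilent 4×180K protein-binding microarrays carried double-stranded probes, each with a 34-nt variable region. These regions held direct-repeat seeds, single-nucleotide variants, half-site ablations and random human genomic background sequences. Ligand-free nuclear receptor dimers were incubated on the arrays for 1 h, antibodies against each partner (one per run) detected binding, and scanned fluorescence was regression-normalized. Binding z-scores take the random background probes as reference.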
row,Sequence,PBM binding z-score
1,CCTTACGGGTCACTCCAGGTTATAGCATCGGAGT,0.216
2,TTGCCTAGGTCATGGGCCAGTATACCACGCGAAC,-0.21
3,TCTTGTAGATCAATGGTTAAGAAAGCCGAAGCCT,-0.283
4,CCGACTGGGGCATAAGGTTACCCTAAGCCAGCCC,-0.708
5,CCTTACTGGTCACTCCAGGTTATAGCATCGGAGT,0.586
6,ATCTCTAGGTCACCAAGTTCAGTGAATGCCGAAC,11.1
7,AGAACGAGGGCAATGAGTTGTTAGCACGGGTGGC,1.26
8,GCTGCTACGTCAGGTTGGTCAGCTAACGGGTACG,-0.732
9,TAGCCTAGGTCAGACCGGGCCAGTATACGCTATA,-0.412
10,CCGAGTAGGTTATGGGGCACTCAGGCAACGGTGA,-0.0972
11,GCTTACGGGTCAAAGGTGATAGCATGAATAGAAT,-0.0532
12,CCTACTGGGCCAAACAGGTCATTGATGCCGATAA,0.801
13,ATATGTAGGTTATGGGGTCATTCAGTTTGCGCAT,11.7
14,ATCGAAAGGTCGTGAGGTTAGTATACAGAAAGGC,0.823
15,GCGACTGGGGCAAAGCAGGTTTCCATAAGGTTGG,-0.449
16,CCTACTAGGCCAAAAAGGTCATTGATGCCGATAA,5.01
17,GCTGCTAGGTCAACTGTTGGTCAGCTAAAGCTCG,-0.906
18,AGAACGAGGGCACGTTGAGTTGATAGCAGAGTAG,0.471
19,CGTCCAGGGTCAAAGGTCAGTGAAGAGATGACGG,0.868
20,ATCACTAGGTAAAAGTTCAGTGAATCCCGAGGAT,1.55
21,CCAGATAGGTGAGAAGGTAACTCAGCCTCGATTA,0.177
22,ACTATTAGTTAACTTAGGGCAACCGATACGACGC,0.13
